Screening results: PubChem, several laboratories
Lmaj promast: Leishmania major promastigote growth inhibition; Leishmania major promastigotes, resazurin fluorescence viability; inhibition, % at 10 µM; 9% of 200,000 active; in the data active = inhibition above about 50%;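 note: promastigotes grown with compound for 44 hours at 28 °C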
ROMK mod: modulates human ROMK potassium channel activity. Tet-inducible ROMK, thallium flux fluorescence; actives lie on both sides. B-score at 10 µM. 2% of 130,000 active. AID 1918;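 active = signal ratio slope over the read window, or its plate-corrected B-score, at least 3 SD from the plate mean, either direction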;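 note: B-score of the F/F0 ratio slope over 7 to 12 s after thallium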
Insulin prom up: MIN6 insulin promoter up-regulation | z-score at 5 µM | 0.3% of 190,000 active | MIN6 insulin promoter-GFP reporter, high-content imaging; stronger effect = higher value | AID 1625;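 active = z-score above 3 at 5 µM with at least 500 cells counted in the well; inconclusive = wells under 500 cells, flagged as cytotoxic or low count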
KCC2 mod: modulators of human KCC2 chloride dependent transport | Q9H2X9 | KCC2 cells, thallium flux FluoZin-2 fluorescence | B-score of Tl+ flux slope (higher = more flux/activation; lower = inhibition) at 10 µM | 2.2% of 190,000 active;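 active = thallium flux slope and its plate-corrected score both differing from the plate sample mean at a set confidence after two filtering rounds, in either direction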;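 note: slope of fluorescence scaled to starting intensity during 10 to 20 s after thallium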
INS promoter inh: TRM-6 insulin promoter activity inhibition | inhibition, % at 2 µM | 0.9% of 130,000 active | TRM-6 cells (human fetal islet line), insulin promoter-eGFP reporter, imaging; reporter expression induced with tamoxifen | AID 1273;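 active = inhibition above the mean plus 3 SD, with well images judged a real hit on visual review, cut at about 60% in these data, passing the limit was not always enough; inconclusive = inhibition over the cutoff but images rejected on review; inactive = inhibition not above the cutoff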
WT yeast gro inh: growth inhibition of WT yeast, mitochondrial fusion screen | 2.1% of 190,000 active | inhibition, % at 10 µM | AID 1362 | mitochondrial fusion phenotypic screen, WT strain; in the data active = inhibition above about 58%; tested in S. cerevisiae
KCC2 secondary: confirmation of human KCC2 transport modulators | 15% of 3,700 active | HEK293-KCC2, thallium flux, FluoZin2 fluorescence; stronger effect = higher value | shares compounds with KCC2 mod | AID 1713 | normalised thallium flux (F/F0 slope) at 10 µM;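 active = thallium flux slope above the same plate's solvent-only control mean plus 3 SD; inconclusive = the two replicate wells disagree; inactive = no significant difference from solvent-only control wells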
KCC2 bumet counter: bumetanide-insensitive thallium flux in KCC2 cells with ouabain, counter-screen; normalized thallium flux at 10 µM; 49% of 3,700 active; shares compounds with KCC2 mod; AID 1714; HEK293-KCC2 + bumetanide/ouabain, thallium flux FluoZin2; stronger effect = higher value;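 active = thallium entry rate above the same plate's blocked-transporter control wells by more than 3 SD; inconclusive = the two repeat wells disagree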;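 note: raw slope of fluorescence over initial fluorescence between 10 and 20 s after thallium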
KCC2 sec2: confirmation of human KCC2 transport modulators; shares compounds with KCC2 mod; HEK293-KCC2, thallium flux FluoZin2 fluorescence; actives lie on both sides; F/F0 rise rate, 10–20 s post-thallium; normalized thallium flux at 10 µM; 23% of 3,700 active; AID 1715;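 active = thallium flux slope more than 3 SD above or below the plate's solvent-only control mean, mostly below; inconclusive = the two repeat wells disagreed; inactive = no significant shift from solvent-only controls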
HEK counter1: counter-screen for KCC2 modulators: effect in parental HEK293 cells; thallium flux rate (normalised fluorescence) at 10 µM; shares compounds with KCC2 mod; 46% of 3,700 active; thallium flux FluoZin2, ouabain; baseline-ratio fluorescence slope, 10–20 s after thallium;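 active = thallium flux rate significantly above the same plate's solvent-only control wells, beyond their mean plus 3 SD; inconclusive = the two replicate wells gave conflicting results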
KCC2 retest ouab: modulates human KCC2 on retest with ouabain. shares compounds with KCC2 mod. HEK293-KCC2, thallium flux FluoZin2 fluorescence; bidirectional: low = inhibitor, high = activator. raw Tl+ flux slope (below DMSO = inhibition, above = activation) at 10 µM. 48% of 3,700 active. AID 1717;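 active = thallium flux slope beyond 3 SD from same-plate DMSO control mean in most replicates, usually higher, sometimes lower; inconclusive = repeat tests gave conflicting results; inactive = no significant difference from controls in most replicates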;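 note: slope of initial-normalized fluorescence between seconds 10 and 20 after thallium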
HEK counter2: acts in parental HEK cells, second KCC2 counter-screen | HEK293 parental, thallium flux FluoZin-2 fluorescence slope | 33% of 3,700 active | shares compounds with KCC2 mod | thallium flux slope at 10 µM;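 active = thallium flux slope above the same plate's solvent-control mean plus 3 SD in both duplicate wells; inconclusive = duplicate wells that disagreed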;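 note: run without ouabain in cells lacking the KCC2 cotransporter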
Large screens that a line does not name were inactive (follow-up assays come after a bar, where shown). Compounds with a hit are over-represented: about 12% of the library has one in this group of screens.

Cc1ccc(N(Cc2ccc([N+](=O)[O-])cc2)C(=O)c2ccco2)cc1	none (no result: ROMK mod, Insulin prom up)
CCn1nnnc1SCC(=O)Nc1nc(-c2cccs2)cs1	Lmaj promast 55.0, KCC2 mod -4.12 (no result: ROMK mod, Insulin prom up) | KCC2 secondary inactive | KCC2 bumet counter inactive | KCC2 sec2 inconclusive | HEK counter1 inactive | KCC2 retest ouab 0.0135 | HEK counter2 inactive
O=C(CN1C(=O)c2ccccc2C1=O)NCCc1c[nH]c2ccccc12	none (no result: ROMK mod)
Cn1cccc1CC(=O)NNC(=S)Nc1ccc(Cl)cc1Cl	none
COc1ccc(NC(=O)C2CCN(S(=O)(=O)c3ccc(C)cc3)CC2)cc1OC	none (no result: ROMK mod, KCC2 mod)
CCOC(=O)C(CC)(CCC(=O)O)c1csc(Nc2ccc(C)cc2)n1 (stereo not given)	KCC2 mod -2.89 (no result: INS promoter inh) | KCC2 secondary inactive | KCC2 bumet counter inactive | KCC2 sec2 inactive | HEK counter1 0.006 | KCC2 retest ouab inactive | HEK counter2 inactive
Cn1c(-c2ccccc2)n[nH]c1=S	none (no result: Lmaj promast, ROMK mod, INS promoter inh, WT yeast gro inh)
COc1cc(Br)cc2cc(C(=O)OC3CCN(C)CC3)c(=O)oc12	none (no result: Insulin prom up, WT yeast gro inh)
O=C(Nc1ccc(Cc2ccncc2)cc1)c1ccc(N2CCOCC2)c([N+](=O)[O-])c1	KCC2 mod -5.93 (no result: INS promoter inh) | KCC2 secondary inactive | KCC2 bumet counter inconclusive | KCC2 sec2 inconclusive | HEK counter1 inactive | KCC2 retest ouab 0.0157 | HEK counter2 inactive
Cc1ccc(C)c(S(=O)(=O)NC(C)C(=O)Nc2ccc(-c3nc4ccccc4s3)cc2)c1 (stereo not given)	KCC2 mod 4.8 (no result: INS promoter inh) | KCC2 secondary inactive | KCC2 bumet counter 0.0059 | KCC2 sec2 inactive | HEK counter1 inconclusive | KCC2 retest ouab inactive | HEK counter2 inactive
Cc1ccc(C(NC(N)=O)c2ccccc2)cc1 (stereo not given)	none
N#C/C(=C\Nc1ccc2c(c1)OCCO2)c1nc2ccccc2[nH]1	none (no result: ROMK mod)
C=CCNC(=O)C1CC(=O)N(c2ccc(OCC(=O)Nc3cccc(OC)c3)cc2)C1 (stereo not given)	none (no result: ROMK mod)
O=C(CCN1CCOCC1)NNC(=O)/C(=C/c1ccccc1)NC(=O)c1ccccc1	none
Cc1ccc(S(=O)(=O)N2CC(O)CC2C(=O)OCC(=O)c2ccccc2Cl)cc1C (stereo not given)	KCC2 mod -4.15 (no result: ROMK mod) | KCC2 secondary inconclusive | KCC2 bumet counter inactive | KCC2 sec2 inactive | HEK counter1 inactive | KCC2 retest ouab 0.0155 | HEK counter2 inactive
C/C(=N\O)C1(C)N(O)C(C)(C)C(c2ccc(F)cc2)=[N+]1[O-] (stereo not given)	none (no result: Insulin prom up)
O=C(Nc1ccc(Cl)cc1)N1CCSC1=NCc1ccccc1	none (no result: Lmaj promast, ROMK mod, INS promoter inh, WT yeast gro inh)
COCCCNC(=O)C(C#N)c1nc2ccccc2nc1N1CCCC1 (stereo not given)	none (no result: ROMK mod, Insulin prom up, WT yeast gro inh) | KCC2 secondary inconclusive | KCC2 bumet counter -0.000272 | KCC2 sec2 0.0193 | HEK counter1 0.00528 | KCC2 retest ouab 0.0125 | HEK counter2 inconclusive
COC(=O)c1ccc2c(=O)n(Cc3ccc(C(=O)NC(C)C)cc3)c(=S)[nH]c2c1	none
CN(CCc1ccccn1)C(=O)c1nn2c(C(F)(F)F)cc(-c3ccco3)nc2c1Cl	KCC2 mod -5.2 (no result: INS promoter inh) | KCC2 secondary inactive | KCC2 bumet counter inactive | KCC2 sec2 inactive | HEK counter1 inactive | KCC2 retest ouab 0.014 | HEK counter2 inactive
CCOc1cccc(-c2cc(-c3n[nH]c(=S)n3CC)c3ccccc3n2)c1	WT yeast gro inh 67 (no result: KCC2 mod, INS promoter inh) | KCC2 secondary inactive | KCC2 bumet counter 0.072 | KCC2 sec2 inactive | HEK counter1 0.015 | KCC2 retest ouab inconclusive | HEK counter2 inconclusive
O=C(O)c1ccc(CNC(=O)c2ccc(Br)o2)cc1	none (no result: ROMK mod)
Clc1ccc(-c2nc3ccccc3nc2-c2ccccc2)cc1	none (no result: ROMK mod)
CCOCCn1c(CN2CCN(CC)CC2)nc2c1c(=O)n(C)c(=O)n2C	KCC2 mod 6.27 | KCC2 secondary inactive | KCC2 bumet counter inactive | KCC2 sec2 inactive | HEK counter1 inactive | KCC2 retest ouab inactive | HEK counter2 inactive
O=C(Nc1nnc(-c2ccc(Cl)cc2)o1)Nc1ccccc1Cl	KCC2 mod 3.49 (no result: ROMK mod) | KCC2 secondary inactive | KCC2 bumet counter 0.0263 | KCC2 sec2 inactive | HEK counter1 inconclusive | KCC2 retest ouab inactive | HEK counter2 inconclusive
COc1ccccc1NS(=O)(=O)c1cc(NC(=O)C(C)C)ccc1N1CCCCC1	none (no result: INS promoter inh)
COc1ccccc1OCc1ccc(C(=O)N2N=C(C(F)F)CC2(O)C(F)F)o1 (stereo not given)	KCC2 mod -3.3 | KCC2 secondary inactive | KCC2 bumet counter inactive | KCC2 sec2 0.025 | HEK counter1 inactive | KCC2 retest ouab 0.013 | HEK counter2 inconclusive
Cc1ccc(/C=N/n2c(C3CCCCC3)n[nH]c2=S)s1	KCC2 mod 7.3 | KCC2 secondary inactive | KCC2 bumet counter 0.0221 | KCC2 sec2 inactive | HEK counter1 0.0106 | KCC2 retest ouab inactive | HEK counter2 inconclusive
CCCNC(=O)c1onc(CSc2ccccn2)c1C(=O)NCCC	none (no result: Lmaj promast, ROMK mod, INS promoter inh, WT yeast gro inh)
Cc1ccc(S(=O)(=O)N2CCCC2C(=O)Nc2nc3c(s2)CCCC3)cc1 (stereo not given)	KCC2 mod -3.2 (no result: ROMK mod) | KCC2 secondary inactive | KCC2 bumet counter inactive | KCC2 sec2 inactive | HEK counter1 inactive | KCC2 retest ouab 0.016 | HEK counter2 inactive
CCOC(=O)C1=C(N)Oc2c(oc(CO)cc2=O)C1c1ccc(Cl)cc1 (stereo not given)	none (no result: Lmaj promast, INS promoter inh, WT yeast gro inh)
CCCCCCCCC(=O)N/N=C/c1cccc(Br)c1	KCC2 mod 5.5 (no result: INS promoter inh) | KCC2 secondary inactive | KCC2 bumet counter inconclusive | KCC2 sec2 inactive | HEK counter1 inactive | KCC2 retest ouab inactive | HEK counter2 inactive
COc1ccc(-c2cn(-c3ccc(C)cc3)c(=O)n2CC(=O)Nc2ccc(OC)cc2OC)cc1	none (no result: Insulin prom up, KCC2 mod) | KCC2 secondary inactive | KCC2 bumet counter inactive | KCC2 sec2 inactive | HEK counter1 inactive | KCC2 retest ouab inactive | HEK counter2 inactive
